Measurements published in PubChem BioAssay AID493208 (National Center for Advancing Translational Sciences (NCATS), 2011).
Screen size: about 44,000 compounds; about 340 (0.77%) were called active. Roughly 5% stayed inconclusive and do not appear here. Calls follow the shape of the dose curve; as a rule, active = well fitted inhibition curve with a large enough effect; inconclusive = small, poorly fitted or top-dose-only effect; inactive = flat fitted curve, though single readings scatter. Shown is part of a subset that was picked to be rich in actives.

Assay: Acumen qHTS Assay for Inhibitors of the mTORC1 Signaling Pathway in MEF (Tsc2-/-, p53-/-) Cells: Sytravon;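 also: plate controls were DMSO for no effect and rapamycin for full effect; nearly all actives have a fitted effect of over 50% in size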
Conditions: phospho-rpS6 immunofluorescence/PI, 24 h; series mostly up to 38.3 µM; activity change, negative = inhibition: at the top concentration
Source text: NIH Molecular Libraries Probe Production Centers Network [MLPCN] NIH Chemical Genomics Center [NCGC] MLPCN Grant: NS059428-01 Assay Submitter (PI): Blenis, John; Hoffman, Greg; Harvard University NCGC Assay Overview: The mammalian target of rapamycin (mTOR) is an intracellular serine/threonine kinase Aberrant regulation of mTOR signaling plays a causative role in a number of human diseases, including cancer, benign tumors such as lymphangioleiomyomatosis (LAM) and Tuberous Sclerosis Complex (TSC), and metabolic diseases such as diabetes and obesity. This project aims to identify inhibitors of ribosomal protein S6 (rpS6) phosphorylation. The phosphorylation of rpS6 is a key event downstream of mTOR activation. The assay uses a phospho-specific antibody of phospho-rpS6 to detect inhibitors of mTOR activation. Mutations in the Tsc1 and Tsc2 genes are the underlying genetic lesions responsible for TSC, causing constitutive activation of the mTORC1 pathway and leading to profound effects on cell metabolism. Aberrant metabolism in cancer has recently received significant attention as a target to develop therapeutic agents in the treatment of cancer.1 As Tsc2-/- cells have lost the ability to respond to energy and growth factor deprivation, these cells are unable to properly down regulate cellular biosynthetic processes in response to metabolic stress, and are thus extremely sensitive to glucose deprivation-induced death.2 A central goal of this project is to explore the unique cell survival and metabolic properties of cells with Tsc1 or Tsc2 by screening for compounds that selectively target the Tsc2-/- MEFs by screening both Tsc2-/- and WT MEF cell lines. We hope to better understand these aspects of TSC physiology in order to exploit them for therapeutic benefit.
NCGC Acumen Assay Protocol Summary: For quantitative high throughput analysis of mTORC1 signaling, we developed a cell-based assay for immuno-fluorescence based detection of rpS6 phosphorylation on the Acumen Explorer that will be used a platform for the primary small molecule screen. Mouse embryonic fibroblasts (MEFs) are cultured in 1536-well plates using DMEM + 10% FBS. Twenty-four hrs after plating, test compounds (solubilized in DMSO) are delivered and incubated with the cells for 24 hrs at 37 degree Celsius. Following the incubation, media with compound is aspirated and the cells are fixed in 4% paraformaldehyde (PFA) containing PBS + 0.2% TX-100. Next, PFA is aspirated, cells are washed two times with PBS plus 0.2% TX-100 and the cells are blocked for 1 hr at room temperature (blocking buffer: LiCOR Blocking Buffer plus 0.2% TX-100). […] Cells are washed two times with PBS plus 0.2% TX-100, and stained with 10 uM propidium iodide (PI) for 20-25 minutes for cell number measurement (1:500 dilution of Hoescht staining is also added for IN Cell imaging). The plates are scanned on the Acumen Explorer laser scanning instrument (TTP Labtech) using the 488nm laser for simultaneous excitation of the Alexa-488 and PI. […] The normalized phospho-S6 staining is calculated as the ratio of the integrated Alexa 488 intensity divided by the integrated PI intensity for the single concentration rapamycin control (7.5 nM) and DMSO columns. […] Inhibition of the pathway is defined based on the normalized phospho-S6 intensity in rapamycin treated cells. Active cells are defined as those with a normalized phospho-S6 staining above this threshold, and each treatment is reported as the % positive cells in the well, where thresholds are defined by selecting wells with the highest and lowest signal and differentiating between the % non-active and % active populations. In addition to the pathway specific phospho-S6 endpoint, the number of PI stained cells from the Acumen is recorded as a measure of cell viability. The primary screen was performed with a MEF cell line in a defined genetic background, Tsc2-/-, p53-/- cell line stably transfected with an empty vector control (Tsc2-/- MEF).

Activity change, negative = inhibition, inactive:
COc1cc(NC(=O)c2noc3c2CSc2ccccc2-3)cc(OC)c1OC 0.0529%
Cc1nc2ccn(Cc3cccs3)c(=O)c2cc1C(=O)NCc1ccc(Cl)cc1 -5.14%
Cc1oc2ccc(O)c(CN3CCOCC3)c2c1C(=O)Nc1cccc(Cl)c1C 7.39%
COC(=O)c1ccccc1NC(=O)Cn1c(=O)cc(C)c2c(C)nn(-c3cccc(Cl)c3C)c21 3.23%
Cc1ccc(S(=O)(=O)c2nc(-c3ccco3)oc2SCC(=O)Nc2ccc(F)cc2)cc1 -0.694%
COc1ccccc1NC(=O)CSC1=Nc2ccccc2C2=NC(CC(=O)NCc3cccs3)C(=O)N12 (stereo not drawn) -4.43%
Cc1ccc(C(=O)N2CCc3cc(CNC(=O)c4ccc(Br)cc4)ccc32)cc1 -0.771%
CSc1nc(-c2ccccc2Cl)nc2c1Cc1c(CO)cnc(C)c1O2 2.72%
CCc1ccc(CNC(=O)C2CCN(c3nn4cc(-c5ccc(F)cc5)nc4s3)CC2)cc1 4.71%
Cc1ccc(N2CC(c3nnc(Cc4ccccc4Cl)o3)CC2=O)cc1 (stereo not drawn) 6.32%
CCCn1ccc2c(OCC(=O)NCc3ccc(F)cc3)cccc2c1=O -1.85%
Cn1c(=O)oc2cc(S(=O)(=O)CCC(=O)NCCc3ccc(Cl)cc3)ccc21 -10.6%
CCOc1cc(C2C(C(=O)Nc3ccc(OC)cc3)=C(C)Nc3nc(SC)nn32)ccc1O (stereo not drawn) 1.6%
COc1ccc(OCCn2cc(C(=O)C3CCCCC3)c3ccccc32)cc1 0.18%
Cc1nn(CC(=O)N2CCN(c3cccc(C(F)(F)F)c3)CC2)c(=O)c2cc3sccc3n12 1.19%
Clc1ccc(CSc2nncn3c2cc2occc23)cc1 0.254%
Cc1cccc(N2CCN(C3=C(c4ccccc4)C(=O)c4ccccc43)CC2)c1C -29.1%
Cc1ccc(CSc2oc(-c3cccs3)nc2S(=O)(=O)c2ccc(C)cc2)cc1 0%
O=C(c1cnn(-c2ccc(F)cc2)c1-n1cccc1)N1CCN(c2ccc(F)cc2)CC1 -7.02%
COc1ccc(-c2nn(CC(=O)Nc3ccccc3F)c3c2cnc2ccc(F)cc23)cc1 0%
Cc1ccc(Cn2c(CNC(=O)Cc3cccc(C)c3)nc3cccnc32)cc1 1.57%
Cc1ccc(Cn2c(C)c3cnn(CC(=O)NCc4ccccc4)c(=O)c3c2C)cc1 -12.7%
CC1=C(c2ccc(Cl)cc2)S(=O)(=O)N=C1N1CCN(c2cc(C)ccc2C)CC1 1.43%
CCCCN(CC)CCCNC(=O)Cn1ncc2c([nH]c3ccc(C)cc32)c1=O 7%
Cc1cccc(NC(=O)N2CCC(CN3CCc4ccccc4C3)CC2)c1C -13.6%
CCn1c(=O)c2cc(C(=O)NCCc3ccc(Cl)cc3)sc2c2ccccc21 1.55%
COc1ccc(NC(=O)C2CCCN(S(=O)(=O)c3c(C)[nH]c(=O)[nH]c3=O)C2)c(OC)c1 (stereo not drawn) -7.05%
CCOc1ccc(-n2c(C)nc3c(cnn3-c3ccc(C)cc3)c2=O)cc1 0.221%
COc1cc(NC(=O)c2nc3ccccc3nc2C)cc(OC)c1OC -17.4%
COc1ccc(NC(=O)c2ccc3oc(=O)c(S(=O)(=O)c4ccc(F)cc4)cc3c2)c(OC)c1 -1.06%
Cc1ccc(S(=O)(=O)c2nnn3c2nc(N2CCN(c4ccccc4F)CC2)c2cc(Cl)ccc23)cc1C -0.0789%
Cc1cccc(C)c1Nc1c(-c2ccccc2O)nc2ncccn12 -14%
O=C(Nc1ccc2c(c1)OCO2)c1cc(-c2cccc(Cl)c2)on1 -11.2%
